PubChem BioAssay AID1159580 (chemical genetic matrix, 2015)
Among all 5,500 compounds or so, about 2,000 (36%) were called active. Roughly 18% stayed inconclusive and do not appear here. No stated cut-off is given here; in the data, active means normalized growth mostly below about 0.91 (no sharp cut-off); inconclusive means no clear call, values can overlap the other calls; inactive means mostly above about 0.92. This is one part of the list.

Test: chemical genetic growth profiling, strain panel (AID 1159580);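 further: tested at 20 µM; growth read once vehicle control cultures reached saturation at 30 °C; 1 = growth at the plate median or of vehicle wells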
Conditions: S. cerevisiae deletion strains, growth OD

Measured: normalized growth

CNNC
inactive: locus YAL013W, strain DEP1, stronger effect = lower value 1.01 | locus YAL021C, strain ccr4, stronger effect = lower value 1.01 | locus YAL026C, strain drs2, stronger effect = lower value 1.02 | locus YAL030W, strain snc1, stronger effect = lower value 1.02 | locus YBL061C, strain skt5, stronger effect = lower value 1 | locus YBR009C, strain hhf1, stronger effect = lower value 1.01 | locus YBR021W, strain FUR4, stronger effect = lower value 1.04 | locus YBR023C, strain chs3, stronger effect = lower value 1 | locus YBR171W, strain sec66, stronger effect = lower value 0.995 | locus YBR229C, strain ROT2, stronger effect = lower value 1.01 | locus YBR231C, strain swc5, stronger effect = lower value 1.01 | locus YBR279W, strain paf1, stronger effect = lower value 1.02 | locus YCL011C, strain gbp2, stronger effect = lower value 1.01 | locus YCL016C, strain dcc1, stronger effect = lower value 1.04 | locus YCL029C, strain bik1, stronger effect = lower value 1.01 | locus YCL069W, strain vba3, stronger effect = lower value 1.01 | locus YCR088W, strain abp1, stronger effect = lower value 1.01 | locus YDL005C, strain med2, stronger effect = lower value 0.987 | locus YDL035C, strain GPR1, stronger effect = lower value 1.02 | locus YDL040C, strain nat1, stronger effect = lower value 1 | locus YDL074C, strain BRE1, stronger effect = lower value 1.07 | locus YDL101C, strain DUN1, stronger effect = lower value 1.03 | locus YDL134C, strain PPH21, stronger effect = lower value 1.02 | locus YDL185W, strain tfp1, stronger effect = lower value 1.01 | locus YDL192W, strain arf1, stronger effect = lower value 0.995 | locus YDR001C, strain nth1, stronger effect = lower value 1.02 | locus YDR069C, strain doa4, stronger effect = lower value 1.02 | locus YDR101C, strain arx1, stronger effect = lower value 0.989 | locus YDR137W, strain rgp1, stronger effect = lower value 1.04 | locus YDR150W, strain NUM1, stronger effect = lower value 1 | locus YDR159W, strain sac3, stronger effect = lower value 0.991 | locus YDR162C, strain NBP2, stronger effect = lower value 1.03 | locus YDR195W, strain ref2 0.981 | locus YDR297W, strain sur2, stronger effect = lower value 1 | locus YDR318W, strain mcm21, stronger effect = lower value 0.997 | locus YDR334W, strain swr1, stronger effect = lower value 1.01 | locus YDR335W, strain msn5, stronger effect = lower value 1.01 | locus YDR388W, stronger effect = lower value 0.994 | locus YDR392W, strain spt3, stronger effect = lower value 1.01 | locus YDR502C, strain sam2, stronger effect = lower value 1.01 | locus YEL003W, strain gim4, stronger effect = lower value 1.01 | locus YEL037C, strain rad23, stronger effect = lower value 1.02 | locus YEL061C, strain CIN8 (second series), stronger effect = lower value 1.01 | locus YEL061C, strain CIN8, stronger effect = lower value 1.01 | locus YER015W, strain faa2, stronger effect = lower value 1.01 | locus YER016W, strain bim1, stronger effect = lower value 1.01 | locus YER110C, stronger effect = lower value 0.996 | locus YER111C, strain swi4, stronger effect = lower value 1 | locus YER155C, strain BEM2 (second series), stronger effect = lower value 1.04 | locus YER155C, strain BEM2, stronger effect = lower value 1.03 | locus YER167W, strain BCK2, stronger effect = lower value 1.02 | locus YFR010W, strain ubp6, stronger effect = lower value 0.993 | locus YGL078C, strain dbp3, stronger effect = lower value 1 | locus YGL086W, strain mad1, stronger effect = lower value 1.01 | locus YGL167C, strain pmr1, stronger effect = lower value 0.998 | locus YGL173C, strain kem1, stronger effect = lower value 0.987 | locus YGL227W, strain vid30, stronger effect = lower value 1.01 | locus YGL240W, strain doc1, stronger effect = lower value 0.995 | locus YGL248W, strain PDE1, stronger effect = lower value 1.02 | locus YGL253W, strain hxk2, stronger effect = lower value 1 | locus YGR078C, strain PAC10, stronger effect = lower value 1.04 | locus YGR135W, strain pre9, stronger effect = lower value 1.01 | locus YGR229C, strain SMI1, stronger effect = lower value 1.02 | locus YGR252W, strain gcn5, stronger effect = lower value 0.955 | locus YHR013C, strain ard1, stronger effect = lower value 1.02 | locus YHR027C, strain rpn1, stronger effect = lower value 1.02 | locus YHR030C, strain SLT2, stronger effect = lower value 1.02 | locus YHR079C, strain IRE1 (second series), stronger effect = lower value 1 | locus YHR094C, strain hxt1, stronger effect = lower value 0.998 | locus YHR129C, strain ARP1, stronger effect = lower value 1.02 | locus YHR142W, strain chs7, stronger effect = lower value 1.04 | locus YHR200W, strain rpn10, stronger effect = lower value 1 | locus YIL066C, strain RNR3, stronger effect = lower value 1.01 | locus YIL073C, strain SPO22, stronger effect = lower value 0.998 | locus YIL125W, strain kgd1, stronger effect = lower value 0.99 | locus YIR030C, strain dcg1, stronger effect = lower value 1.01 | locus YJL092W, strain hpr5, stronger effect = lower value 1.03 | locus YJL095W, strain BCK1 (second series), stronger effect = lower value 1.01 | locus YJL095W, strain BCK1, stronger effect = lower value 1.05 | locus YJL115W, strain asf1, stronger effect = lower value 0.994 | locus YJL129C, strain trk1, stronger effect = lower value 1.01 | locus YJL134W, strain LCB3, stronger effect = lower value 1.02 | locus YJL154C, strain vps35, stronger effect = lower value 1.02 | locus YJL164C, strain tpk1, stronger effect = lower value 0.996 | locus YJL166W, strain qcr8, stronger effect = lower value 0.997 | locus YJL168C, strain set2, stronger effect = lower value 1 | locus YJL187C, strain SWE1 (second series), stronger effect = lower value 1.02 | locus YJR043C, strain POL32, stronger effect = lower value 0.998
